tested on: Inhibin beta A chain (activin A); test: INHBA (activin A) binders on microarrays, primary screen, biochemical, small-molecule microarray, 635 nm fluorescence scan (AID 1107); conditions: small-molecule microarray binding, higher = more signal;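 also: mouse activin A protein probed at 4.33 µg/mL on printed slides; score merges bound-protein fluorescence near 667 nm with spot signal-to-noise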

Compound | composite z-score
O=C1O[C@@H](c2ccccc2)[C@@H](c2ccccc2)N2[C@@H](c3ccc(O)cc3)[C@]3(C(=O)Nc4ccccc43)[C@@H](C(=O)Nc3nc4ccccc4s3)[C@H]12 | 0.3
C=C(COC)/C(=C/C[C@@H](OC(=O)c1ccncc1)c1cccc(OCCO)c1)c1cnc2ccccc2c1 | 1.81
O=C1O[C@@H](c2ccccc2)[C@@H](c2ccccc2)N2[C@@H](c3ccccc3OCCO)[C@]3(C(=O)Nc4ccc(C#CCCO)cc43)[C@@H](C(=O)N3CCN(c4ncccn4)CC3)[C@H]12 | -0.055
COC(=O)C[C@H]1O[C@]2(C(=O)N(C)c3ccccc32)[C@@H](C)[C@@H]1[Si](C)(C)c1ccc(C)cc1 | 0.0223
Cc1ccc(C(C)CC(O)C2C=CC3C(=O)N(c4ccccc4)C(=O)C3N2Nc2ccc(C(C)C)cc2)o1 (stereo unspecified) | 1.13
C[n+]1ccc(CCCO)cc1 | 1.57
C=C(COC)/C(=C/C[C@@H](OC(=O)c1ccncc1)c1ccc(CO)o1)c1cnc2ccccc2c1 | 1.87
CCOC(=O)[C@H]1C/C=C/C[C@H](C(=O)OCC)C(=O)O[C@H]2[C@@H](OC)O[C@H](CO)[C@@H](OC(=O)CCc3ccccc3)[C@@H]2OC1=O | 0.334
CCCCC(=C=CC[C@@H](O)c1ccc(OCCO)cc1)C[C@@H](O)COCc1ccccc1 | 0.856
CCCc1cccc(=O)o1 | 1.06
COCC(=C=CC[C@H](O)c1ccc(OCCO)cc1)C[C@H](O)COCc1ccccc1 | 0.928
O=C(NC1CC1)[C@@H]1c2ccccc2C(=O)N(Cc2ccccc2)[C@H]1c1ccc(CO)cc1 | 0.443
COCCOC(=O)N1C(=O)[C@@]2(c3cc(C#CC4=CCCCC4)ccc31)[C@H](C(=O)N1CCN(c3ncccn3)CC1)[C@H]1C(=O)O[C@H](c3ccccc3)[C@H](c3ccccc3)N1[C@@H]2c1ccc(O)cc1 | 0.275
O=C1C2C=CC(C(O)c3cc(C(F)(F)F)cc(C(F)(F)F)c3)N(Nc3ccc([N+](=O)[O-])cc3)C2C(=O)N1c1ccccc1 (stereo unspecified) | -0.0083
C=CCOC(=O)[C@@H]1[C@H]2C(=O)O[C@H](c3ccccc3)[C@H](c3ccccc3)N2[C@H](c2ccc(OCCOC(=O)[C@H]3C[C@H]4C(=O)N[C@@H](CCCCNC(C)=O)C(=O)N4[C@H]3c3cccc(OCCO)c3)cc2)[C@@]12C(=O)Nc1ccc(I)cc12 | 0.124
COC(=O)[C@@]1(Cc2ccccc2)[C@H]2c3cc(C(=O)N4CCCC4)n(C[C@H](O)CO)c3C[C@H]2CN1C(=O)c1ccccc1 | 0.956
COCCCNC(=O)[C@]1(CCC(=O)OC(C)(C)C)N=C(c2ccc(OCCCO)cc2)O[C@@H]1c1ccccc1 | -0.497
COCCOC(=O)N1C(=O)[C@@]2(c3cc(C#CC4=CCCCC4)ccc31)[C@H](c1ccccc1OCCO)N1[C@H](c3ccccc3)[C@H](c3ccccc3)OC(=O)[C@H]1[C@@H]2C(=O)N1CCc2cc(OC)c(OC)cc2C1 | -0.244

Compound | composite z-score
CC(C)(C)OC(=O)CC[C@]1(C(=O)N2CCOCC2)N=C(c2ccc(OCCCO)cc2)O[C@H]1c1ccccc1 | 0.456
COCCOC(=O)N1C(=O)[C@@]2(c3cc(C#CC4=CCCCC4)ccc31)[C@H](c1ccc(O)cc1)N1[C@H](c3ccccc3)[C@H](c3ccccc3)OC(=O)[C@H]1[C@@H]2C(=O)Nc1nc2ccccc2s1 | 0.248
CC1CC/C=C\[C@H]2OC34C=CCN(c5ccc6ccccc6c5)C(=O)[C@H]3N(C(CO)C(C)C)C(=O)[C@@H]4C2C(=O)O1 (stereo partly specified) | 1.2
CC(C)CNC(=O)[C@@H]1c2ccccc2C(=O)N(Cc2cc(F)cc(C(F)(F)F)c2)[C@H]1c1ccc(CO)cc1 | 0.669
C=C[C@H](COC(C)=O)NS(=O)(=O)c1ccc(Br)cc1 | 0.294
CC(C)CN1C(=O)[C@@]2(Cc3ccccc31)c1ccccc1C(=O)N(Cc1ccccc1C(F)(F)F)[C@H]2c1ccc(CO)cc1 | 0.731
O=C(CS)NCCCCCCNC(=O)[C@H]1C[C@H]2C(=O)N[C@@H](Cc3ccccc3)C(=O)N2[C@H]1c1cccc(OCCO)c1 | 0.68
CCOC(=CC(=O)OC)CC(O)c1cccc(Cl)c1 (stereo unspecified) | -0.297
O=C1C[C@]2(c3ccc([N+](=O)[O-])cc3)C(=O)N(Cc3ccccc3)c3cc(CO)ccc3[C@H]2N1CC12CC3CC(CC(C3)C1)C2 | -0.544
C=CCN1C(=O)[C@@]2(O[C@@H](CCO)[C@H]([Si](C)(C)c3ccc(OC)cc3)[C@H]2C)c2cc(N3C(=O)c4ccccc4Oc4ccccc43)ccc21 | 0.0761
CCOC(=O)[C@H]1C/C=C/C[C@H](C(=O)OCC)C(=O)O[C@H]2[C@@H](OC)O[C@H](CO)[C@@H](OC(=O)Nc3ccc(OC)cc3)[C@@H]2OC1=O | 0.467
COC(=O)C(CC#Cc1ccc2c(c1)[C@]1(C(=O)N2)[C@H](C(=O)O)[C@H]2C(=O)O[C@H](c3ccccc3)[C@H](c3ccccc3)N2[C@@H]1c1ccccc1OCCO)C(=O)OC | 0.194
C=CCC(OC(C)=O)[C@@H]1[C@@H](N(Cc2cc3ccccc3o2)C(=O)c2ccc(C)cc2)c2cc(OCCCO)ccc2N1C(=O)Cc1ccc2ccccc2c1 (stereo partly specified) | 1.2
Cc1ccc(S[C@]2(C(=O)NC3CC3)CC(=O)N(Cc3ccccc3Cl)[C@@H]2c2ccc(CO)cc2I)cc1 | 1.03
C=CCOC(=O)[C@@H]1[C@H]2C(=O)O[C@H](c3ccccc3)[C@H](c3ccccc3)N2[C@H](c2ccc(OCCOC(=O)[C@H]3C[C@H]4C(=O)N[C@@H](CCCCN(C)C)C(=O)N4[C@H]3c3cccc(OCCO)c3)cc2)[C@@]12C(=O)Nc1ccc(I)cc12 | 0.208
O=C1NC(=O)C2C1C=CC(C(O)c1ccc(Br)cc1)N2Nc1ccccn1 (stereo unspecified) | 1.37
O=C1NC(=O)C2C1C=CC(C(O)c1c(F)cccc1Cl)N2Nc1ccccn1 (stereo unspecified) | 1.13
[N-]=[N+]=Nc1ccccc1[C@H]1OC(c2ccc(OCCCO)cc2)=N[C@@]1(CCS(=O)(=O)c1ccccc1)C(=O)N1CCCCC1 | 1.38
